In the library only some 2.1% were active in any assay of this set; here they are far more common.
PrP 5UTR inh: inhibition of PrP 5' UTR reporter expression | cell-based PrP 5' UTR mRNA reporter, plate reader | inhibition, % (test concentration not listed) | 0.35% of 340,000 active; in the data active = inhibition above about 52%; also: 0 = median of the neutral control wells
PfHsp40 rescue: compounds rescuing yeast from Plasmodium falciparum HSP40 toxicity; S. cerevisiae expressing PfHsp40, growth rescue, ATP luminescence; growth rescue, % at 12.5 µM; 0.68% of 340,000 active; in the data active = growth rescue above about 28%, passing the limit was not always enough; inconclusive = no clear call, values can overlap the other calls;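 also: yeast W303a lacking pdr1 and pdr3 grown in galactose medium; growth measured after three days at 30 °C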
CCHFV vOTU inh: blocks the CCHF virus ovarian tumor domain protease. CCHFV vOTU protease, Pep-AMC fluorescence. inhibition, % at 11.5 µM. 0.55% of 370,000 active. AID 651958; in the data active = inhibition above about 30%; also: 0% = vehicle wells with enzyme and 100% = no enzyme wells
Sa ugtP lethal: compounds lethal to S. aureus RN4220 ugtP deletion mutant. OD600 growth, 16 h. growth inhibition, % (concentration not given with the values). 0.54% of 330,000 active; in the data active = growth inhibition above about 68%;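 also: plate controls were untreated wells for no effect and antibiotic for full effect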
Sa RN4220 lethal: S. aureus RN4220 growth inhibition; OD600, 16 h; inhibition, % (test concentration not listed); 0.33% of 330,000 active; in the data active = inhibition above about 85%;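 also: plate controls were untreated cells for no effect and reference antibiotic for full effect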
PrPC TRFRET: reduces human prion protein on the cell surface; cell surface PrPC, TR-FRET read-out; 0.43% of 370,000 active; AID 720596; inhibition, % at 13.8 µM; P04156; in the data active = inhibition above about 24%; also: 0% = median of the test wells and 100% = reference compound wells
The depositor's hits bear a star; ? = inconclusive; . = not tested or not shown.

SMILES	PrP 5UTR inh	PfHsp40 rescue	CCHFV vOTU inh	Sa ugtP lethal	Sa RN4220 lethal	PrPC TRFRET
O=C(CC12CC3CC(CC(C3)C1)C2)NN=Cc1ccc[nH]1	.	.	.	7	-2	.
COc1cccc(C2=NN(C(=O)c3cccs3)C(O)(C(F)(F)F)C2)c1 (stereo unspecified)	-22	2	9	74	91*	-7
COc1cc(C2CC=C(C(=O)O)C(c3ccccc3)N2S(=O)(=O)c2ccc(C)cc2)cc(OC)c1OC (stereo unspecified)	.	.	.	9	3	.
CCCCC1CC1C(NC(=O)c1cccs1)c1ccc(Cl)cc1 (stereo unspecified)	.	.	.	-6	5	.
CC(C)(C)OC(=O)NCCCCCNC(=O)c1nc[nH]c1C(=O)NCc1ccc(CNC(=O)OC(C)(C)C)cc1	-6	3	25	-15	3	25*
CC(=NNc1nncc2ccccc12)c1ccc(Cl)c([N+](=O)[O-])c1	.	.	.	-5	6	.
COc1ccc(C(=O)CC(=O)C(=O)Nc2ccc(C)cc2Cl)cc1	-13	-1	-6	20	25	-3
NC(=NS(=O)(=O)c1ccccc1)c1cccc([N+](=O)[O-])c1	.	.	.	0	8	.
Cc1ccc(C)c(C(=O)O/N=C(\N)c2ccc(Br)cc2)c1	-46	502*	1	-3	-4	0
COc1ccc(C=NNC(=O)c2cccnc2)cc1CN1CCc2ccccc2C1	.	.	.	5	2	.
O=C(CCCCO)CCCCCCCCC1NC(CO)C(O)C1OC1OC(CO)C(O)C(O)C1O (stereo unspecified)	.	.	.	-3	4	.
O=Nc1c2cc3ccccc3[nH]c-2c2ccccc12	-82	54*	4	-14	3	-10
CN(C)c1ccc(N2C(CC(=O)O)c3cc(C(F)(F)F)ccc3S2(=O)=O)cc1 (stereo unspecified)	.	.	.	4	5	.
O=C1NC(=S)S/C1=C\c1cc2ccccc2nc1N1CCCCC1	-6	7	0	86*	84*	-3
Cc1[nH]n(-c2cccc3ccccc23)c(=O)c1C=Nc1sc2c(c1C#N)CCC2	.	.	.	4	-1	.
Cc1cc(C(=O)CSc2ccc(F)cc2)cc(C)c1OC(=S)N(C)C	68*	3	7	42	-2	7
CCn1c(=O)c(-c2cc(=O)[nH][nH]2)c(O)c2ccccc21	-17	97*	8	2	1	-5
CCCCN(C)C=Nc1c(C#N)cnn1-c1ccc(C)cc1	.	.	.	-7	10	.
O=C(Nc1ccc(Cl)cc1)C1CCCC1	-11	1	-6	0	3	14
COc1cccc(NC(=O)CSc2nnc(Cc3ccc(C)cc3)c(=O)n2N)c1	-12	1	-2	6	-4	3
COc1ccc(S(=O)(=O)NN=C(C)c2cccc(NC(=O)c3ccccc3Cl)c2)cc1	.	.	.	4	-2	.
CO/N=C/CC(=O)c1ccc(-c2ccccc2)cc1	-24	-1	12	.	.	-5
Cc1cc(C(=O)Nc2nc(-c3ccccn3)cs2)ccc1[N+](=O)[O-]	2	73*	5	0	26	-5
CCOc1ccc(/C=C2/SC(=O)NC2=S)cc1	-23	18	7	100*	66	5
COc1ccc(NS(=O)(=O)c2ccc(O)c(NC(=O)c3cc4c(C)nn(-c5ccc(F)cc5)c4s3)c2)cc1	-11	2	.	84*	83	.
SMILES	PrP 5UTR inh	PfHsp40 rescue	CCHFV vOTU inh	Sa ugtP lethal	Sa RN4220 lethal	PrPC TRFRET
O=c1cc(-c2ccccc2Cl)oc2ccc([N+](=O)[O-])c(O)c12	-14	8	10	100*	99*	-3
CCOC(=O)N1CCN(c2cc(N)c([N+](=O)[O-])cc2F)CC1	-34	0	35*	-4	3	-19
O=C(NC1CC1)c1ccccc1	.	.	-11	.	.	-12
O=C(COC(=O)c1ccc2c(c1Cl)C(=O)c1ccccc1C2=O)NC1CC1	-22	1	3	80	87*	-41
O=C(O)c1cc2nccc(-c3ccco3)n2n1	.	0	-20	15	3	-15
CC(=O)ON=Cc1c(C)c(C=O)n2ccccc12	.	.	.	-6	8	.
CCOc1cc2[nH]c(=S)n(C3CC3)c(=O)c2cc1OCC	7	0	15	9	21	-7
CCCCC1CCCO[C@@](C(=O)NCc2cc(C)n(C)n2)(C(F)(F)F)C1 (stereo partly specified)	.	.	.	1	3	.
O=C1Nc2ccc(Br)cc2C1(O)c1ccccc1 (stereo unspecified)	8	-1	1	-1	0	3
Cc1ccc(C)c(NC(=S)NNC(=O)c2csc3c2CCCC3)c1	-14	42*	-9	21	6	-1

Compound activity deposited in PubChem BioAssay by several laboratories.
